Compound activity as filed in PubChem.
The list is not random: actives were taken first. Their share in the collection is about 27%.
CYP2C9 activ = CYP2C9 (human) activation. P11712. recombinant CYP2C9, luciferin-H conversion, luminescence; active compounds read high; factor 1 = untreated enzyme, 0 = blocked. activation factor at 5 µM. 96,000 tested, 1.4% active. AID 1024;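 active means activation factor of 2 or more for CYP2C9 at a 5 µM dose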;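 further: 0 = sulfaphenazole-blocked wells and 1 = vehicle-only wells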
CYP2C19 inh = inhibitors of human CYP2C19. P33261. CYP2C19 Supersomes, luciferin-H EGE luminescence, 30 min. inhibition, % at 5 µM. 96,000 tested, 21% active. AID 778;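 active means CYP2C19 inhibition above a set limit at 5 µM in the primary screen, cut at about 50% in these data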;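 further: plate controls were negative control wells for no effect and 2.5 mM tranylcypromine positive control for full effect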
Cav3 T inh = inhibitors of human Cav3.2 T-type calcium channel; 100,000 tested, 4% active; Cav3.2-expressing cells, Fluo-4 calcium fluorescence FDSS; active compounds read low; AID 449739; O95180; B-score at 10 µM;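 active means single-dose well whose peak fluorescence ratio is a statistical outlier from its plate by either plate-standardised score or position-corrected B-score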
CYP2C19 activ = activators of human cytochrome P450 2C19. recombinant CYP2C19, luciferin-H EGE luminescence; active compounds read high; 0 = fully inhibited enzyme, 1 = untreated enzyme. activation factor at 5 µM. 96,000 tested, under 10 active;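 active means activation factor of at least 2 at 5 µM in the primary screen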;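 further: 0 = wells with 2.5 mM tranylcypromine and 1 = vehicle-only wells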
CYP2C9 inh = blocks human cytochrome P450 2C9; CYP2C9 Supersomes, luciferin-H conversion, luminescence; inhibition, % at 5 µM; 96,000 tested, 20% active; AID 777;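 active means blocking of liver enzyme CYP2C9 beyond about 50% at 5 µM, limit read from the data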
* = called active by the depositor; x = not tested or not shown.

SMILES | CYP2C9 activ | CYP2C19 inh | Cav3 T inh | CYP2C19 activ | CYP2C9 inh
CCCc1ccc(-c2cc(C(=O)NCCc3ccc(S(N)(=O)=O)cc3)c3ccccc3n2)cc1 | 0 | 45 | -0.37 | 0.6 | 98*
O=C(N=NC(=O)c1ccc2c(O)n(C3CCCCC3)c(O)c2c1)c1cccnc1 | 0.8 | 24 | 1 | 0.8 | 22
O=C(Nc1ccccc1)Nc1ccc(S(=O)(=O)N2CCCCC2)cc1 | 0.8 | -5 | -2.5 | 1 | 22
c1cn2c(NC3CCCC3)c(-c3ccc(N4CCOCC4)cc3)nc2cn1 | 0 | 95* | -0.58 | 0 | 98*
O=C(NC1CC1)c1nc2c(nnn2Cc2ccccc2Cl)c(=O)[nH]1 | x | x | -1.1 | x | x
COCCn1c(SCC(=O)NCc2ccccc2)nnc1-c1ccco1 | x | x | 0.14 | x | x
Cc1ccccc1Oc1ncccc1C(=O)/C(C#N)=C/N(C)C | 1 | 35 | 1.2 | 0.7 | 1
COc1cccc(-n2c(C)nc3cc(C(=O)O)ccc32)c1 | 1.3 | -26 | 1.4 | 1.3 | -32
COc1ccc(N(CC(=O)O)S(=O)(=O)c2cccnc2)cc1 | 1.2 | -20 | 0.97 | 1.2 | -23
COc1cccc(C2=NO[C@@H]3C(=O)N(Cc4ccccc4)C(=O)[C@H]23)c1OC | 0.1 | 97* | -0.43 | 0 | 88*
O=S(=O)(/C=C/c1ccccc1)N1CCN(c2ccccc2)CC1 | 1.1 | 30 | 0.59 | 0.7 | -13
CCN(CC(=O)Nc1ccc(OC)c(OC)c1)S(=O)(=O)c1ccc(C)cc1 | 0.9 | 10 | 1 | 0.9 | 12
CCn1c2ccccc2c2cc(NC(=O)CSc3nnc(-c4ccc(OC)c(OC)c4)n3N)ccc21 | 0.9 | 40 | -0.32 | 0.6 | 6
O=C(COc1ccc(F)c(Cl)c1)c1ccc[nH]1 | 0.9 | 74* | -1.1 | 0.3 | 12
Cc1ccc(C)c(NC(=O)CSc2n[nH]c(-c3ccncc3)n2)c1 | 0 | 66* | x | 0.3 | 96*
CCCC(=O)Nc1nnc(SCC(=O)NCc2cccs2)s1 | 1 | 17 | 0.86 | 0.8 | 3
CCN(CCNC(=O)CS(=O)(=O)Cc1nc(-c2cccc(OC)c2)oc1C)c1ccccc1 | 0.1 | 78* | -9* | 0.2 | 87*
CCNC(=O)n1nccc1C(C)Oc1cccc(C(F)(F)F)c1 (centres undefined) | 0.7 | 56* | -1.7 | 0.4 | 26
O=C(c1ccc(CSCc2ccccc2F)o1)N1CCN(c2ccc(N3CCOCC3)nn2)CC1 | 0.5 | 60* | -0.27 | 0.4 | 50*
Cc1ccccc1CN(c1ccc(C(=O)Nc2ccccc2C(=O)N2CCCC2)cc1)S(C)(=O)=O | 0.1 | 99* | x | 0 | 91*
Cc1ccc2c(c1)nnn2C1CCN(CC(=O)Nc2ccccc2N2CCOCC2)CC1 | 0.3 | 71* | -0.85 | 0.3 | 75*
COc1cccc(NC(=O)CN2CCN(S(=O)(=O)c3ccc(C(C)C)cc3)CC2)c1 | 0.7 | 87* | -7.3* | 0.1 | 31
CCOC(=O)c1sc(=S)n(-c2ccc(Cl)cc2)c1SC | 0.7 | -1 | -0.018 | 1 | 27
COc1cc(OC)cc(-c2nc(N)n[nH]2)c1 | 0.9 | 52* | -0.68 | 0.5 | 13
O=C([C@H](Cc1ccc(O)cc1)n1cc(CCO)nn1)N1CCNCC1 | x | x | 1.3 | x | x
SMILES | CYP2C9 activ | CYP2C19 inh | Cav3 T inh | CYP2C19 activ | CYP2C9 inh
COc1cccc(N2CCN(C(=O)c3ccc(=O)oc3)CC2C)c1 (centres undefined) | 0.7 | 24 | 0.14 | 0.8 | 33
CCc1nn(CCCC(=O)N2CCc3ccccc3C2)c(=O)c2cc3occc3n12 | 0.9 | 80* | 0.53 | 0.2 | 8
O=C1C(Nc2cccc(O)c2)=C(N2CCCCC2)C(=O)c2ccccc21 | 0.4 | 39 | -0.85 | 0.6 | 62*
Cc1ccc(C)c(NC(=O)C2C3CCCC2C3c2ccccc2)c1 (centres undefined) | 0.9 | 15 | -0.52 | 0.9 | 12
CCCC(=O)c1cc(-c2nc3ccccc3n2C)n(C)c1 | 0.7 | 19 | 0.74 | 0.8 | 27
O=C(Cn1c(=O)oc2cc(S(=O)(=O)N3CCCC3)ccc21)N1CCCC1 | 0.8 | 9 | -0.46 | 0.9 | 20
CC(C)OC(=O)C1=C(N)N2C(=O)CSC2=C(C(=O)OC(C)C)C1 | 0.9 | 36 | 1.5 | 0.6 | 12
O=C(OCN1C(=O)c2ccccc2C1=O)c1cccs1 | 1.2 | 14 | 0.14 | 0.9 | -22
N#CCCN1CCN(S(=O)(=O)c2ccc(S(=O)(=O)N3CCCCCC3)cc2)CC1 | 0.8 | -10 | 0.063 | 1.1 | 21
CC1=CC(C)(C)Nc2ccc(OC(=O)CN3C(=O)c4cccc5cccc(c45)C3=O)cc21 | 0.6 | 27 | x | 0.7 | 40
Cc1ccccc1NC1=C(C(=O)c2ccccc2)N(C)S(=O)(=O)c2ccccc21 | 0.4 | 56* | 0.32 | 0.4 | 63*
CCCCn1ccnc1C(=O)c1cc(S(=O)(=O)N2CCOCC2)ccc1C | 0.3 | 60* | -2.4 | 0.4 | 69*
O=[N+]([O-])c1ccc(Cl)c(/C=N/N2CCN(c3ccccc3)CC2)c1 | 2.9* | 17 | x | 0.8 | -194
COC(=O)C(C)Sc1nnc(Cc2cc(=O)[nH]c(=O)[nH]2)n1-c1ccc(OC)cc1 (centres undefined) | 0.9 | 1 | -1.9 | 1 | 9
O=C(COc1ncnc2ccccc12)NCCC1=CCCCC1 | 0.7 | 54* | -0.98 | 0.5 | 27
Cc1ccc(C(=O)OCC(=O)Nc2sc3c(c2C#N)CCCC3)cc1NC(=O)c1ccco1 | 0.1 | 34 | -1 | 0.7 | 91*
Cc1cc(C)n(C(=O)c2cc3c(s2)CCCC3)n1 | 1 | 1 | -0.044 | 1 | 1
CCOc1ccc(CC(=O)Nc2c(C(N)=O)oc3ccccc23)cc1OCC | x | x | 0.44 | x | x
COc1cccc(Nc2nc(NCC3CCCO3)c3ccccc3n2)c1 (centres undefined) | 0.7 | 14 | -5.7* | 0.9 | 29
Cc1ccc(NC(=O)CN2C(=O)S/C(=C\c3cc(C)n(C)c3C)C2=O)cc1 | 0.8 | 57* | x | 0.4 | 20
C=CCn1c(SCc2nc3ccccc3[nH]2)nnc1-c1ccncc1 | 0.5 | 93* | 0.007 | 0.1 | 46
CC1CCC(NC(=O)CN2CCCN(Cc3ccc(F)cc3Cl)C2=O)CC1 (centres undefined) | 0.9 | 6 | -3.9* | 0.9 | 8
COc1ccc(-c2ccc(N(C)C)cc2)cc1[C@H]1[C@H]2C=CC[C@@H](C)[C@@H]2C(=O)N1Cc1ccccc1 | x | x | -0.86 | x | x
COc1ccc(F)cc1S(=O)(=O)N1CC(C)CC(C)C1 (centres undefined) | 0.8 | 65* | -1.5 | 0.4 | 23
O=C(Cn1ncc2c(=O)oc3ccccc3c21)N1CCCN(Cc2ccccc2F)C1 | 0.8 | -1 | 0.97 | 1 | 18
CCOC(=O)c1cccc(NC(=O)Cn2c(CC(=O)N3CCCC3)nc3ccccc32)c1 | 0.1 | 17 | 0.036 | 0.8 | 88*
CCCS(=O)(=O)NCCc1cc2ccc(C)cc2[nH]c1=O | x | x | 0.078 | x | x
COc1ccc(OC)c(S(=O)(=O)Nc2ccc3oc4c(c3c2)C(=O)CCC4)c1 | 0.1 | 57* | 0.23 | 0.4 | 94*
O=C(NC1CCCCC1)C(c1ccc(Cl)cc1)N(C(=O)c1cnccn1)c1ccc2c(c1)OCO2 (centres undefined) | 1 | 15 | -0.7 | 0.9 | 1
